Test results reported in paper PMC5540273 (PLoS ONE, 2017).

System: SRPK1
Settings: concentration: 1 μM, replicates: in singlicate; n = 1
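Note: KINOMEscan kinase panel screen.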

SMILES | %Inh [%]
CN(c1ccc(NC(=O)Nc2cc(C(F)(F)F)ccc2F)cc1)c1ccnc(Nc2ccc(S(N)(=O)=O)cc2)n1 [GW809893] | 18
Nc1ncnc2c1nc(-c1ccccc1)n2-c1ccccc1 [SKF-97293] | 0
CN1CCN(CCCNc2nccc(-c3c(-c4ccc(F)cc4)nn4cc(C(F)(F)F)ccc34)n2)CC1 [GW621581] | 26
O=C(Nc1cccc(-c2nn3ccccc3c2-c2ccnc(Nc3cccc(C(F)(F)F)c3)n2)c1)c1c(F)cccc1F [GSK292658] | 12
COc1cc(Nc2nccc(N3CCC(NC(=O)Nc4cccc(C(C)=O)c4)C3)n2)cc(OC)c1OC (stereo not shown) [GSK1379753] | 50
Cl.Cl.NCC(C(=O)Nc1cc(Br)c(-c2ccnc3[nH]ccc23)s1)c1ccccc1 (stereo not shown) [GSK1269851] | 73
COc1ccc(Nc2nccc(NCCNC(=O)c3cc4ccccc4s3)n2)cc1 [GSK1379896] | 32
Cc1ccc(F)c(C(=O)Nc2cccc(-c3nn4ccccc4c3-c3ccnc(Nc4cccc(F)c4)n3)c2)c1F [GSK361061] | 15
Cl.Cl.NCC(NC(=O)c1cc(-c2ccccc2)c(-c2ccnc3[nH]ccc23)s1)c1ccccc1 (stereo not shown) [GSK1321561] | 53
Cc1cccc(Nc2nc(N[C@H]3CCNC3)ncc2C(N)=O)c1.Cl [GSK2197149] | 72
COc1cccc(C2=C(Nc3ccc(Cl)c(C(=O)O)c3)C(=O)NC2=O)c1 [SB-390769] | 13
O=C(Nc1cccc(-c2nn3ccccc3c2-c2ccnc(Nc3cccc(F)c3)n2)c1)c1c(F)ccc(F)c1Cl [GSK357952] | 45
COc1cccc(NC(=O)NC2CCN(c3ccnc(Nc4cc(OC)c(OC)c(OC)c4)n3)C2)c1 (stereo not shown) [GSK1379763] | 61
O=c1[nH]cc(-c2ccc(N3CCOCC3)cc2)c2sc(-c3cn[nH]c3)cc12 [GSK2276055] | 17
CC(C)(C)c1ccc2nccc(Nc3cccc(O)c3)c2c1 [GW856795] | 0
COc1ccc(Nc2nccc(N3CCC(NC(=O)Nc4cccc(OC)c4)C3)n2)cc1 (stereo not shown) [GSK1379742] | 12
CCS(=O)(=O)c1ccc(OC)c(Nc2nccc(-c3c(-c4cccc(NC(=O)c5c(F)cccc5F)c4)nn4ncccc34)n2)c1 [GSK326180] | 24
CC(C)c1nc(-c2cccc(NS(=O)(=O)c3c(F)cccc3F)c2F)c(-c2ccnc(Nc3ccc(N4CCOCC4)nc3)n2)s1 [GSK2008607] | 38
Fc1ccc(-c2ncn(C3CCNCC3)c2-c2ccnc(Oc3ccc(-c4ccccc4)cc3)n2)cc1 [SB-245391] | 5

SMILES | %Inh [%]
O=C(Nc1n[nH]c2cc(-c3ccoc3)ccc12)C1CC1 [SB-738481] | 48
Nc1ncc(-c2cccnc2)c2scc(-c3ccc4c(c3)CCN4C(=O)Cc3ccccc3)c12 [GSK683281] | 32
Nc1ncc(-c2ccc3nccc(-c4ccncc4)c3c2)cc1S(=O)(=O)N1CCOCC1 [GSK1627798] | 0
C[C@@H]1CC[C@@H](C(=O)Nc2ccccc2)CN1c1cc(-c2ccc3c(N)n[nH]c3c2)nc(N)n1 [GSK2286062] | 25
Cn1cc(-c2ccc3c(c2)CCN3C(=O)Cc2cccc(F)c2)c2c(N)ncnc21 [GSK2603358] | 0
Cc1ccc(C(=O)N2CC[C@@H](O)C2)cc1-n1c(C)cc(OCc2ccc(F)cc2F)c(Br)c1=O | 0
CN1CCN(Cc2cccc(-c3ccc4c(Nc5ccc(Oc6ccccc6)cc5)ccnc4c3)c2)CC1 [GW578342] | 69
CN(C)S(=O)(=O)c1cc(-c2ccc3nccc(-c4cccc(S(N)(=O)=O)c4)c3c2)cnc1N [GSK1669921] | 13
COc1cc(Nc2nccc(-c3c(-c4cccc(NC(=O)c5c(F)cccc5F)c4)nn4ncccc34)n2)cc(OC)c1OC [GSK327238] | 38
COCCOCCOc1cc2ncc3c4ccc(C#N)cc4[nH]c3c2cc1OC | 50
Cc1ccc(C(=O)Nc2ccc(Nc3ccnc4cc(-c5nccs5)ccc34)cc2O)cc1.Cl [GW494702] | 12
CC(=O)N1CCN(c2ccc(Nc3nccc(-c4sc(C(C)C)nc4-c4cccc(NS(=O)(=O)c5cccc(Cl)c5)c4)n3)cn2)CC1 [GSK1660437] | 44
COc1cccc(C(=O)Nc2cccc(Oc3ccc4nc(NC(=O)C5CC5)cn4n3)c2)c1 | 40
Cc1cccc(NC(=O)Nc2ccc(Oc3ncnc4ccn(C)c34)cc2)c1 | 11
Cc1ccc(S(=O)(=O)Nc2ccc(Nc3nccc(Nc4cccc5[nH]ncc45)n3)cc2)cc1 [GSK581271] | 51
O=C(Nc1ccccc1F)NC1CCN(c2ccnc(Nc3ccc(F)cc3)n2)CC1 [GSK1379800] | 11
Nc1n[nH]c2cnc(-c3ccccc3)cc12 [SB-642124] | 22
c1ccc(-c2n[nH]cc2Nc2ccnc3ccccc23)nc1 [GW694077] | 69
